From PubChem BioAssay
Hits are enriched below; roughly 5.9% of the tested compounds scored in any of these assays.
HSF-1 act = HSF-1 activators, primary screen, NIH3T3-HGL cells, MG132 stress, luminescence, single point. activation, % at 9 µM. NIH3T3-HGL HSF-1 luciferase reporter, 8 h; 100% = twice DMSO control signal. hit rate 1.7% among 300,000;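 active means mean replicate activation of at least 50% with a set share of replicates each reaching 50%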;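 further: 0% = median of the neutral control wells and 100% = twice that signal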
HSF1 inh = HSF1 inhibitors in luciferase reporter cells, primary screen, cell-based, NIH3T3, luminescence; NIH3T3-HGL HSE-luciferase, MG132-induced, luminescence 8 h; stronger effect = lower value; hit rate 0.77% among 300,000; activity change, negative = inhibition, % at 7.5 µM (by protocol);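 active means more than half of replicate wells show activity change below -50%, luminescence cut by over half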;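 further: luciferase reports HSF-1 transcriptional activity via heat shock element; 0% = median of DMSO wells and -100% = zero luminescence signal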
AHR activator = AHR activators, primary screen, cell-based, luminescence, luciferase reporter, human; Aryl hydrocarbon receptor (Homo sapiens), P35869; AHR-responsive luciferase reporter cells; activation, % at 5 µM; hit rate 2.5% among 320,000; in the data active means activation above about 47%;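 further: 0% = vehicle wells and 100% = reference agonist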
NR0B1 inh = DAX1 (NR0B1) inhibitors, primary screen, cell-based, HEK293, Gal4-DAX1, luciferase luminescence | hit rate 0.99% among 340,000 | inhibition, % at 6.75 µM | HEK293 Gal4-DAX1 luciferase reporter;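 active means inhibition above the mean over all tested compounds plus 3 SD, cut at about 4.2% in these data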;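 further: 0% = DAX1-transfected cells with DMSO and 100% = empty-vector control cells with DMSO; inhibition shows as a rise in luminescence from relieved DAX1 repression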
HSP90 inh = HSP90 inhibitors, primary screen, cell lysate, luminescence; Heat shock protein HSP 90 (rabbit reticulocyte lysate; luciferase refolding); Rabbit reticulocyte lysate, luciferase refolding luminescence, 3 h; inhibition, % at 5.6 µM; hit rate 0.91% among 290,000;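 active means inhibition above the screen-wide mean plus 3 SD, computed separately per campaign, cut at about 16% in these data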;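 further: 0% = DMSO wells and 100% = 60 µM geldanamycin wells; inhibitors lower the luminescence because luciferase stays unfolded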
FXN GAA850 act = FXN promoter activators, primary screen, cell-based, luciferase luminescence, HEK293 lucGAA850 | HEK293 lucGAA850 FXN promoter luciferase reporter, 24 h; percent of 10 µM SAHA response | activation, % at 6 µM | hit rate 0.56% among 360,000;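 active means activation above the average of all compounds screened plus 3 SD, cutoff fixed separately per campaign, cut at about 7.5% in these data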;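 further: 0% = DMSO wells and 100% = 10 µM SAHA wells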
HSP90 inh confirm = HSP90 inhibitors, confirmation, cell lysate, luminescence | shares compounds with HSP90 inh | rabbit reticulocyte lysate, luciferase refolding luminescence, 3 h | inhibition, % at 5.9 µM | hit rate 64% among 2,300; in the data active means inhibition above about 18%;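 further: 0% = vehicle wells and 100% = reference inhibitor wells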
FLuc counter = firefly luciferase inhibitors, HSP90 counter-screen, confirmation, artefact control for HSP90 inhibitor project, biochemical, luminescence, triplicate; shares compounds with HSP90 inh; purified native firefly luciferase; inhibition, % at 5.9 µM; hit rate 48% among 2,300;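 active means inhibition above the mean inhibition of all tested sample wells plus 3 SD, cut at about 10% in these data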;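 further: 0% = DMSO with luciferase and 100% = wells lacking luciferase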
Target sequence (P08659 whole entry, looked up): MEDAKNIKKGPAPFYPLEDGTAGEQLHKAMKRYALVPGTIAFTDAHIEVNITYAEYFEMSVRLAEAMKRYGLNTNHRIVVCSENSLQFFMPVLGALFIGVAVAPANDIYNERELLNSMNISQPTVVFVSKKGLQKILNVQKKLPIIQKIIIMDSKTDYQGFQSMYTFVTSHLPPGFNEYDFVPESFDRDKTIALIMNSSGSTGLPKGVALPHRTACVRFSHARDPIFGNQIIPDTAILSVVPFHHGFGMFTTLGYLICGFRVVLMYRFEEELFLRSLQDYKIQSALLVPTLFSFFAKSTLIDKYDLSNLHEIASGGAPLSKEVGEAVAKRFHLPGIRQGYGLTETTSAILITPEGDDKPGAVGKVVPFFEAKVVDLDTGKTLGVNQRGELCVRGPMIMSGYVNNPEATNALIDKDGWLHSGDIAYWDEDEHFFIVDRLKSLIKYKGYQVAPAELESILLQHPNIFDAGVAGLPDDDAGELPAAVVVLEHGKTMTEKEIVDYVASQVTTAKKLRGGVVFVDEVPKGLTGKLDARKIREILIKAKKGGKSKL
An asterisk follows results filed as active; · = no result given.

SMILES | HSF-1 act | HSF1 inh | AHR activator | NR0B1 inh | HSP90 inh | FXN GAA850 act | HSP90 inh confirm | FLuc counter
Cc1c(C(=O)O)cccc1-n1c(C)cc(C=O)c1C | -12.3 | -6.2 | 0.7 | 1.3 | 22.2* | 1.6 | 19.4* | 4.5
NNC(=O)c1c(O)c2cccc3c2n(c1=O)CCC3 | -2.8 | -3.0 | 9.3 | 1.6 | 18.7* | 0.3 | 2.8 | -4.6
O=C(COC(=O)c1cc(S(=O)(=O)N2CCCC2)ccc1O)NCCc1ccccc1 | · | · | 0.3 | 0.6 | · | -1.4 | · | ·
Cc1cc(NC(=O)c2ccc3c(c2)OCCO3)no1 | 29.2 | 11.2 | 2.3 | -3.5 | 27.3* | 0.4 | 57.5* | 49.0*
CC(C)c1ccc(/C=C2\SC(N3CCCC3)=NC2=O)cc1 | -16.8 | 2.3 | -0.7 | 0.1 | 19.3* | 1.1 | 3.9 | 3.2
COc1cccc2sc(NNC(=O)C3COc4ccccc4O3)nc12 (stereo unspecified) | -6.2 | -3.1 | 38.9 | -1.8 | 1.3 | 0.4 | · | ·
CCn1ncc([N+](=O)[O-])c1C(=O)n1nc(C)cc1C | -25.5 | -14.7 | 1.9 | -0.6 | -1.8 | 3.6 | · | ·
COc1ccc(C)cc1NCC(=O)Nc1ccc(C(C)(C)C)cc1 | 5.6 | 11.2 | 24.1 | 0.3 | 1.2 | 2.5 | · | ·
CCOC(=O)C1(C)CCCN(C(=O)c2cc(C)on2)C1 (stereo unspecified) | · | · | · | · | · | 1.1 | · | ·
CCOC(=O)C1CCN(c2ccc(-c3cccs3)nn2)CC1 | 14.8 | 7.8 | 1.8 | 1.0 | 27.0* | 3.9 | 34.2* | 38.5*
Cc1cn([C@H]2C[C@H](O)[C@@H](CNCc3ccc(F)c(N4CCOCC4)c3)O2)c(=O)[nH]c1=O | · | · | · | 1.6 | · | -1.4 | · | ·
Cn1c(C2CCCN2C(=O)OC(C)(C)C)n[nH]c1=S (stereo unspecified) | 3.4 | 1.2 | 1.3 | -1.1 | 34.2* | 0.9 | -0.7 | -4.3
CCOc1ccc(NS(=O)(=O)c2ccc(C(=O)NNC(=O)c3ccccc3O)cc2)cc1 | -1.5 | 0.7 | 20.3 | -0.4 | · | 1.6 | · | ·
CC(=O)n1c2c(c3ccccc31)OC(N)=C(C#N)C2c1ccc(C(C)C)cc1 (stereo unspecified) | · | · | 43.5 | 2.9 | 19.6* | -3.3 | 10.2 | 23.7*
COc1ccc(OC)c(CCNC(=O)CC2Oc3ccc(C)cc3NC2=O)c1 (stereo unspecified) | · | · | · | 1.0 | -1.2 | -0.4 | · | ·
O=C(Nc1cccnc1)c1ccc([N+](=O)[O-])o1 | 19.3 | 10.2 | 6.9 | -0.4 | 2.1 | 0.7 | · | ·
Cc1cc(=O)n(-c2ccc(O)cc2)[nH]1 | 15.8 | 6.8 | 1.9 | -1.9 | 18.4* | 0.8 | -1.6 | -4.4
COc1ccc(CNC(=O)CN(C)S(=O)(=O)c2ccc(Br)s2)cc1 | 3.0 | -5.2 | -0.6 | -1.1 | -1.1 | 0.3 | · | ·
CCCNC(=O)C1CN(S(=O)(=O)c2ccc(Cl)s2)c2ccccc2O1 (stereo unspecified) | · | · | · | -0.6 | · | 1.6 | · | ·
Cc1cc(C(=O)OCC(=O)NC2(C#N)CCCCC2)c(C)o1 | · | · | -0.3 | 0.3 | · | 1.1 | · | ·
Cc1[nH]c2ccccc2c1/C=N/Nc1nncn1N | · | · | 41.3 | -2.5 | 78.3* | 2.4 | -9.6 | -37.0
c1ccc(-n2cnc3cc(NCc4ccccn4)ccc32)cc1 | -45.8 | -36.3 | 7.4 | 0.0 | 18.1* | -5.3 | 18.4* | 3.4
Cc1cc(S(=O)(=O)N2CCOCC2)ccc1OCC(=O)Nc1ccc(F)cc1 | 6.1 | -4.4 | -1.4 | 1.8 | -2.6 | 1.8 | · | ·
Fc1cccc(/C=N/Nc2nncc3ccccc23)c1 | 16.6 | 23.9 | 55.3* | -1.2 | 29.3* | -0.2 | 51.0* | 40.8*
CC1CCN(C(=O)c2cc(-c3ccc4c(c3)OCO4)on2)CC1 | 30.7 | 7.6 | -4.2 | 1.3 | 20.3* | 3.8 | 39.1* | 28.2*
SMILES | HSF-1 act | HSF1 inh | AHR activator | NR0B1 inh | HSP90 inh | FXN GAA850 act | HSP90 inh confirm | FLuc counter
CCOC(=O)/C(=N\Nc1ncnc2ccccc12)c1ccc(OC)cc1 | 7.8 | 6.6 | 32.0 | 0.8 | 18.1* | 0.9 | 23.1* | -27.9
COc1ccc(C(=O)NCCn2cc(SCC(N)=O)c3ccccc32)cc1 | -16.9 | -8.9 | 0.8 | -2.2 | 73.6* | -3.4 | 9.5 | -9.2
Cc1oc2cc(OCC(=O)O)ccc2c(=O)c1Oc1ccccc1 | -6.1 | 4.5 | -1.4 | 0.0 | -2.1 | 1.1 | · | ·
CC1=CC2=NC(=O)/C(=C\c3cccn3CCOc3cc(C)ccc3C)C(=N)N2O1 | -7.4 | -3.4 | 17.8 | -1.5 | 52.8* | -4.4 | -2.3 | -8.2
O=C(Nc1cccnc1)c1cccc([N+](=O)[O-])c1 | 26.6 | 9.6 | 4.3 | 0.7 | -5.3 | -0.4 | · | ·
CC1(C)NC(=S)NC1=S | · | · | · | 0.7 | · | 2.0 | · | ·
CC1CCc2nc(NC(=O)C3COc4ccccc4O3)sc2C1 (stereo unspecified) | -75.5 | -70.7* | 3.2 | -2.8 | 57.0* | -7.2 | 71.5* | 66.5*
CN(CC(=O)Nc1ccc(Cl)c(Cl)c1)CC(=O)N1CCc2ccccc21 | · | · | · | 0.5 | · | -0.2 | · | ·
CC(=O)N(C)c1ccc(N=NC2C(=O)N(C(N)=S)N=C2C)cc1 (stereo unspecified) | 40.6 | 28.7 | 1.3 | 5.3* | 18.0* | 2.4 | 17.5* | -7.0
CC(C)(C)C(=O)Nc1ccc(-c2cc3cc(Cl)ccc3o2)cc1 | -61.4 | -54.1* | -3.0 | -2.8 | 39.8* | -6.9 | 23.8* | 12.5*
CSCCC(NC(=O)c1ccc(Cl)cc1)C(=O)OCC(=O)NCc1ccco1 (stereo unspecified) | 8.0 | 3.1 | 1.5 | -0.6 | · | -0.2 | · | ·
N#CC1(C#N)COC23CCCCC2C1(C#N)C(=N)O3 (stereo unspecified) | -76.3 | -70.3* | 1.0 | 0.2 | 17.7* | 0.9 | -6.1 | -12.9
CC(=O)NN1C(=O)c2ccc3c4c(ccc(c24)C1=O)C(=O)N(NC(C)=O)C3=O | -41.1 | -23.6 | -0.5 | -2.2 | 44.7* | -0.7 | 29.6* | -1.8
O=C(O)CC1SC(N/N=C/c2ccc(Br)cc2)NC1=O (stereo unspecified) | 1.0 | -4.0 | 2.6 | 1.2 | 17.2* | 2.5 | 24.1* | -9.6
